SNCA viab count: GF-AFC viability counterscreen for inhibitors of alpha-synuclein gene (SNCA) expression | 150,000 compounds, 0.12% hits | Potency, µM (doses to about 57.1 µM), inactives show top-dose activity change, negative = cytotoxicity, hits mostly cytotoxic | HEK-293-SNCA-luc viability, GF-AFC fluorescence, 24 h;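 further: potency means the concentration at half of the fitted maximal effect; 0% = DMSO-treated cells and -100% = medium-only wells without cells; nearly all actives have a fitted effect of over 30% in size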
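HEK-293-SNCA-luc cells (1500/well) plated 24 h, then exposed 24 h to a dilution series; GF-AFC added 30 min at 37C, fluorescence 405/540 nm; normalised to medium-only and DMSO wells, Hill fit.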
GPT2 inh: Primary qHTS assay for inhibitors of Glutamate pyruvate transaminase 2 (GPT2); Potency, µM (titrated, usually from 57.7 µM), without a hit: top-dose activity change, negative = inhibition, actives largely listed as inhibitors; Alanine aminotransferase 2 (Homo sapiens), Q8TD30; 100,000 compounds, 0.25% hits; Recombinant GPT2, coupled pyruvate oxidase/HRP Amplex Red fluorescence; further: potency means the concentration at half of the fitted maximal effect; nearly all actives have a fitted effect of over 60% in size
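Fluorescence of coupled pyruvate oxidase/HRP/Amplex Red system (50uM Amplex, 30 min, dark) reports pyruvate formed by GPT2. Enzyme reaction: 10ng/uL GPT2, 2mM L-alanine, 250uM a-KG, 30 min room temperature, pH 7.5; 50uM AOA control.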
SNCA expr inhib: Primary qHTS assay for inhibitors of alpha-synuclein gene (SNCA) expression. 140,000 compounds, 0.17% hits. HEK-293 SNCA-luciferase knock-in, luminescence, 24 h. Potency, µM (doses to about 57.2 µM), for inactives: at the highest dose activity change, negative = inhibition, usual class: inhibitors;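 further: potency means the concentration at half of the fitted maximal effect; plate controls were DMSO cells for no effect and cell-free wells for full effect; nearly all actives have a fitted effect of over 45% in size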
IP6K1 inh: Primary qHTS assay for small molecule inhibitors of Inositol hexaphosphate kinase 1 (IP6K1) | IP6K1 kinase, ADP-Glo luminescence, 2 h; stronger effect = lower value | activity change, % (series mostly up to about 58 µM) | 140,000 compounds, 0.81% hits | AID 1645851, 2021; in the data active means activity change below about -25%
Target sequence (Q92551 whole entry, looked up): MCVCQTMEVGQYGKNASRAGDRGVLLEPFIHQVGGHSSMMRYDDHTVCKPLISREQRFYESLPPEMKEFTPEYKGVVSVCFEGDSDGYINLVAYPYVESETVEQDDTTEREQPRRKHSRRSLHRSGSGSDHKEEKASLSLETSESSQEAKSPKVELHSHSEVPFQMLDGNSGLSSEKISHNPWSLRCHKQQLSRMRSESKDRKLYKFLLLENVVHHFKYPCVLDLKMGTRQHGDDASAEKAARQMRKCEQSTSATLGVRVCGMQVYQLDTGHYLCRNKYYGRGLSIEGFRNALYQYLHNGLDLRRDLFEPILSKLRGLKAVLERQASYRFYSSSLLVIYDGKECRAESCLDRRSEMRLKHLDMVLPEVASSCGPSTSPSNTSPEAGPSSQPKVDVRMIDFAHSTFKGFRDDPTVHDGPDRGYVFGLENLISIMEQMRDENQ
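ADP-Glo luminescence measures ADP made by human IP6K1 during a 2 h RT reaction with ATP/IP6 (mix at 1.3 mM/130 uM); top library doses 57.5 and 19.1 uM final.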
IP6K1 inh cnf: Confirmatory qHTS assay for small molecule inhibitors of Inositol hexaphosphate kinase 1 (IP6K1); shares compounds with IP6K1 inh; recombinant IP6K1 kinase, ADP-Glo luminescence, 2 h; Potency, µM (titrated, usually from 49 µM), for the others: at the top dose activity change, negative = inhibition, actives largely listed as inhibitors; 1,200 compounds, 13% hits; AID 1645852, 2021; further: potency means the concentration at half of the fitted maximal effect; nearly all actives have a fitted effect of over 65% in size
Numbers without * were called inactive; i = inactive; ? = inconclusive; . = no result shown; [ ] = remark or other dose. A selection: hits, their analogues and other compounds. The true share with any hit is near 1%. Unless noted, the call rests on the fitted dose curve; in most records, active means well fitted curve in the direction sought with a large enough effect; inconclusive means small, poorly fitted or top-dose-only effect, or another doubt; inactive means no such curve, though single readings can be large; an effect the other way counts as inactive or inconclusive. Unless noted, on the % scale 0 is the no-effect control and ±100 the full control effect.

SMILES	SNCA viab count	GPT2 inh	SNCA expr inhib	IP6K1 inh	IP6K1 inh cnf
Cn1ncc2c(C(=O)N3CCC(N4CCCCC4)CC3)cc(-c3ccccc3C(F)(F)F)nc21	.	.	.	6	.
COc1cccc(-c2nc(-c3c(C)noc3C)cc3c2cc(C)n3CCN(C)C)c1	-13%[87.6 µM]	-6%[88.5 µM]	21%[87.6 µM]	-12	.
Brc1ccc2nc(SCCOc3ccccc3)[nH]c2c1	9%	.	78%	-32*	?
COc1ccc(N2CCN(c3nc(C(=O)NCc4ccccc4C)cs3)CC2)cc1	-17%	?	-12%	-6	.
CC(C)c1nc2c(c(-c3ccc(Cl)cc3)n1)CCN(Cc1ccc(F)cc1)CC2	-3%	i	6%	12	.
Cc1ccc(Cn2cc(-c3ccncc3)cc2C(=O)NCc2ccc(N(C)C)cc2)cc1	3%	-9%	9%	1	.
Cc1cc(NC(=O)Cn2c(=O)nc(-c3ccccc3F)c3cc(Cl)ccc32)ccc1Br	4%	.	17%	-25*	10%
O=C(NCc1ccccc1Cl)C1CCN(C(=O)c2ccc(-c3cccs3)cc2)CC1	.	.	.	-4	.
CCC(C(=O)NCc1ccccc1OC)n1nc(C)n2c(cc3sccc32)c1=O (centres undefined)	-8%	.	-1%	-85*	5%
Cc1cccc(NC(=O)Cn2c(N3CCc4ccccc4C3)nc(C)cc2=O)c1	-25%	i	?	10	.
COc1ccc(S(=O)(=O)N(CC(=O)NCc2ccccc2)c2ccc(C)cc2)cc1OC	?	.	-27%	-26*	-4%
COc1ccc(F)cc1-c1ccc(CN2CCC(NC(=O)c3ccc(Cl)nc3)C2)cc1 (centres undefined)	.	.	.	-9	.
COCC(=O)Nc1ccc(-c2c(C(C)C)nn(-c3cccc(F)c3)c2OC(C)=O)cc1	-14%	?	5%	2	.
CN1CCCN(S(=O)(=O)c2ccc(C(F)(F)F)cc2)c2ccccc21	-2%	?	-30%	0	.
CC(=O)Oc1c(-c2ccc(NC(=O)c3ccco3)cc2)c(-c2cccc(C)c2)nn1-c1cccc(F)c1	-2%	?	-21%	30	.
CCOC(=O)c1ccc(O)cc1	5%[23.9 µM]	i	15%[25.6 µM]	6	.
CN1CCN(C(=O)Nc2cccc(Cl)c2)c2cccnc21	-1%	.	2%	-32*	-9%
Cc1ccc2c(CNCc3cccc(Cl)c3)c(C(=O)O)n(Cc3ccc(F)cc3Cl)c2c1	-3%	.	8%	-27*	17%
COc1ccc(-c2ccc(C(=O)N(C)C)c(Cl)c2)nn1	.	.	.	-46*	?
c1cc(Nc2cc(C3CC3)[nH]n2)nc(Nc2ccc3nc[nH]c3c2)n1	-36%	i	.	-27*	?
Cn1cnc2c(F)c(Nc3ccc(Br)cc3Cl)c(C(=O)NOCCO)cc21	12%	4%	13%	15	-13%
COc1ccc2nc(SCC(O)c3cccc(Br)c3)[nH]c2c1 (centres undefined)	-3%	.	11%	-44*	-19%
Cc1nn(-c2ccccc2)c2c1C(C1CC1)N(C1CN(C(=O)c3ccccc3F)C1)C2=O (centres undefined)	.	.	.	18	.
Cc1ccc([S+](=O)([O-])N2CCN(c3nccc(Nc4ccccc4F)n3)CC2)cc1	8%[12.5 µM]	i	-2%	-4	.
CN1Cc2ncnc(NCC3CC3)c2CN(c2ccc(Cl)cc2)C1=O	-2%	-3%	-8%	-8	.
SMILES	SNCA viab count	GPT2 inh	SNCA expr inhib	IP6K1 inh	IP6K1 inh cnf
Cn1ncc2c(C(=O)NCc3ccc(C(F)(F)F)cc3)cc(-c3cccc(F)c3)nc21	.	.	.	1	.
Brc1c(Br)c(Br)c2n[nH]nc2c1Br	12%	-9%	2%	.	0.73µM*
Cc1ccc(-c2nc(S(=O)(=O)c3ccc(C)cc3)c(N3CCCCC3)o2)cc1	0%	.	0%	-29*	?
CCc1nn(CC(=O)N2CCN(c3cccc(Cl)c3)CC2)c(=O)c2cc3sccc3n12	-2%	.	?	-15	.
O=C(CSc1oc(-c2ccco2)nc1S(=O)(=O)c1ccc(Cl)cc1)c1ccc(Cl)cc1	-9%	.	?	-27*	-13%
Cc1ccccc1N1CCN(C2CCCN(C/C=C/c3ccc(F)cc3)C2)CC1 (centres undefined)	2%	-7%	4%	-27*	21%
O=C(Nc1ccc(Br)cc1)c1cc(S(=O)(=O)NC2CCCC2)ccc1F	-3%	.	7%	-35*	-11%
Cc1ccc2c(c1)cc1c(=O)n(Cc3cccc(Cl)c3)nc(C)n12	9%	.	5%	-30*	-7%
Cc1ccc(CNC(=O)c2nc(S(=O)(=O)Cc3ccc(C)cc3)ncc2Cl)cc1	1%	.	7%	0	.
Cc1nc2c(s1)C[C@]1(C)CCC([C@H](C)C(=O)N3CCOCC3)[C@H](O)[C@H]1[C@@H]2C (some centres undefined)	3%[87.6 µM]	-4%[88.5 µM]	37%[87.6 µM]	-10	.
CNC(=O)C1(C)CN(Cc2ccccc2)Cc2ccc(Nc3ccccc3)nc21 (centres undefined)	?	-1%[88.5 µM]	-14%[87.6 µM]	-2	.
COc1ccc(-c2cccc(C(=O)N3CCC(NC(=O)c4ccccc4C)CC3)c2)nn1	.	.	.	16	.
COCCN(C)C[C@@H]1CN(C(=O)c2ccc(-c3ccccc3)n2C)C[C@@H]1CO	12%	i[11.5 µM]	133%	-34*	-15%
COCCN1C[C@H]2COc3ccc(C)cc3[C@H]2N(C(=O)CC2CCCC2)CCC1=O	.	.	.	3	.
COc1ccc(-c2nn(-c3ccccc3C)c(OC(C)=O)c2-c2ccc(NC(C)=O)cc2)cc1OC	-18%	i	-21%	7	.
COc1cc(OC)c(NC(=O)Cn2c(N(C)Cc3ccccc3)nc(C)cc2=O)cc1Cl	-17%	i	?	-3	.
CC(=O)Nc1ccc(NC(=O)c2c(-c3ccccc3)noc2C)cc1	-9%	.	-2%	13	.
OCCn1cc(-c2cnc3nnn(Cc4ccc5ncccc5c4)c3n2)cn1	0%	?	-7%	-12	-12%
NC(=O)c1ccc(Nc2cnc3ccc(-c4ccccc4)nn23)cc1	9%[87.6 µM]	-29%[88.5 µM]	61%[87.6 µM]	-29*	-22%
CCOC(=O)c1cccc(NC(=O)N2CC[C@@H](CC(=O)Nc3nccs3)[C@@H](CC)C2)c1	4%	i	-12%	-35*	?
CC(C)C(=O)c1cc2c(cc1NC(=O)c1ccccc1F)OCCO2	13%	.	-10%	-28*	-17%
COc1ccc(OC)c(CNS(=O)(=O)c2cc(-c3onc(C)c3C)ccc2C)c1	3%	.	7%	-46*	33%
C=C1CC2OC(=O)C(=C)C2C(OC(=O)/C(C)=C\C)CC2(C)OC1=CC2=O (centres undefined)	?	?	.	-8	.

Assay outcomes deposited in PubChem by National Center for Advancing Translational Sciences (NCATS).
